The values that follow come from PubChem BioAssay (EPA / NIEHS).

The nature of assay [1]: ACEA_AR_antagonist_AUC_viability: ACEA Biosciences xCELLigence Real-Time Cell Analysis on Androgen Receptor Antagonism for Viability (AID 2283776).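 Further: 22Rv1 human prostate cancer cells growing on impedance electrode plates; hits lower the growth signal relative to DMSO meaning cytotoxicity.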 Summed up: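 Impedance read-out (RT-CES): area under growth curve at 80 h post-dose, loss of signal scored vs DMSO baseline. 22Rv1 cells; 8-pt 1:4 series, top 100 uM final, ≤0.5% DMSO; biological duplicate.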
Assay [2] is described as follows: STM_H9_NormalizedViability: Cytotoxicity Assessment at 120 hours in the Stemina devTOX quickPredict H9 human embryonic stem cell (hESC)-based Assay (AID 2283784). Summed up: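 CellTiter-Fluor RFU, background-subtracted, expressed relative to 0.1% DMSO neutral control by plate. Pluripotent H9 cells; treatment with daily re-dosing. Plates carried 1uM methotrexate (positive) and 5 nM methotrexate (negative) references.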

For assay [3], the target named is AR (gene 367) (UniProt P10275). In words: ACEA_AR_agonist_80hr: ACEA Biosciences xCELLigence Real-Time Cell Analysis on Androgen Receptor Agonism for Proliferation (AID 2283783).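 Further: hits increase impedance growth signal above DMSO baseline.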 Summed up:
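Impedance (RT-CES) growth signal at 80 h post-dose; 22Rv1 cells, 8-pt 1:4 series, top 100 uM final, DMSO ≤0.5%; duplicate plates; gain-of-signal fit relative to DMSO baseline.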

Assay [4] is described as follows: ACEA_ER_AUC_viability: ACEA Biosciences xCELLigence Real-Time Cell Analysis on Estrogen Receptor Agonism for Viability (AID 2283782).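 Further: hit means loss of impedance signal meaning reduced cell growth or viability.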 Summed up:
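Read-out: real-time electrical impedance (RT-CES) area under curve, loss of signal taken as reduced viability, normalized to DMSO baseline. T-47D cells, charcoal-stripped serum medium, compounds up to 100 uM final, continuous exposure, 80 h.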

Assay [5] deals with AR (gene 367) (UniProt P10275). The assay is described as follows: ACEA_AR_antagonist_80hr: ACEA Biosciences xCELLigence Real-Time Cell Analysis on Androgen Receptor Antagonism for Proliferation (AID 2283787).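 Further: 22Rv1 human prostate cancer cells with growth followed by electrical impedance; hits lower the impedance growth signal relative to DMSO.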 Summed up:
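Measures real-time proliferation of 22Rv1 prostate cancer cells by electrode impedance at 80 hours after dosing. Test articles ran at eight concentrations (1:4 steps, top 100 uM final) in biological duplicate.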

Inconclusive results are not listed. The source made the active and inactive calls. How the source made its calls: active means hit-call score of the fitted dose curve at least 0.9, where 1 is the maximum; inconclusive means response in the unintended direction; inactive means score below 0.9.

Chain of AR (gene 367) (P10275 whole entry, looked up): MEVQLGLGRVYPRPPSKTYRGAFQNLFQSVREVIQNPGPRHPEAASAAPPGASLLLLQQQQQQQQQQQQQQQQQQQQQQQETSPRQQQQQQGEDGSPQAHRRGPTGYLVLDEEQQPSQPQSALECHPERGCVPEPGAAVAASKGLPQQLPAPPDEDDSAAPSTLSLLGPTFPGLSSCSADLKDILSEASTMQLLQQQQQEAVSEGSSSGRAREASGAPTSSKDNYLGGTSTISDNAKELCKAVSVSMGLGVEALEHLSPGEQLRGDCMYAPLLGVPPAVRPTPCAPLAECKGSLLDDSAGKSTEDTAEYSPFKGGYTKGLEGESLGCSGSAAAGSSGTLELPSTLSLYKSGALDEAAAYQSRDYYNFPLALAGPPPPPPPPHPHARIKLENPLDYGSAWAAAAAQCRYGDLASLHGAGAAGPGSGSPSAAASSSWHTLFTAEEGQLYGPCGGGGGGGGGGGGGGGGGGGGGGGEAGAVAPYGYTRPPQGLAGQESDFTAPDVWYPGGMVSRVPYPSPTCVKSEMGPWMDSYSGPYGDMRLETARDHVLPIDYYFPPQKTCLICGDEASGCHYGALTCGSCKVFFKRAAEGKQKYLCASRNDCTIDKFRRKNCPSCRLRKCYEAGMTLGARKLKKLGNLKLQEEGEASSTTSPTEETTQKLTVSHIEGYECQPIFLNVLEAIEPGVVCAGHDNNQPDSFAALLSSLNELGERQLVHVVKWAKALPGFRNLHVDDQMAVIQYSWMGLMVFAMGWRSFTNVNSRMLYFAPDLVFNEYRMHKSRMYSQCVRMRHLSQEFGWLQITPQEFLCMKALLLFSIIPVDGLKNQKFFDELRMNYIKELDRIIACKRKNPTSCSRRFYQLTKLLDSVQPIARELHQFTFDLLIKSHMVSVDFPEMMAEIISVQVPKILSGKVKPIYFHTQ

As for `Cn1c(=O)cc(Oc2ccc(F)cc2F)c2cnc(NCC(C)(C)O)nc21`, the outcome in assay [1] and in assay [2] was inactive.
As for `Cc1ccc(S(=O)(=O)O)cc1C`, the outcome in assay [1] was inactive.
Regarding `CCN(C(=O)c1cc(C)cc(OC[C@H](C)Nc2ccncc2)c1)C(C)C`, in assay [1], the half-maximal activity concentration (AC50) is 11.2 µM (active). Further, the result in assay [2] was inactive.
Take `NC(=O)NO`: the compound was classed as inactive in assay [1]. For the same compound, the AC50 in assay [2] was 341 µM (active).
In the case of `CC(=O)OCCC(C)C`, in assay [1], the compound was classed as inactive.
As to `Clc1nc(Cl)c(Cl)c(Cl)c1Cl`, the concentration at half-maximal activity (AC50) in assay [1] is 50 µM (active).
On to `COc1ccc(/C=C/S(=O)(=O)NC(=O)c2ccc(C)cc2Cl)cc1`, for which the half-maximal activity concentration (AC50) in assay [1] was 22.7 µM (active).
Turning to `CC(=O)OC[C@H]1O[C@@](COC(C)=O)(O[C@H]2O[C@H](COC(C)=O)[C@@H](OC(C)=O)[C@H](OC(C)=O)[C@H]2OC(C)=O)[C@@H](OC(C)=O)[C@@H]1OC(C)=O`, the compound was classed as inactive in assay [1].
As for `C1N2CN3CN1CN(C2)C3`, the call in assay [1] and in assay [3] was inactive.
For the compound `CC(C)CCCCCCCOC(=O)CCCCC(=O)OCCCCCCCC(C)C`, the outcome in assay [1] and in assay [4] was inactive.
As to `CC1(C)C(=O)N(Br)C(=O)N1Br`, the compound was classed as inactive in assay [1] and in assay [5].
On to `O=C(O)c1cccc(Oc2ccccc2)c1`, for which the compound was called inactive in assay [1].
Turning to `CN(C)c1ccc(N=NS(=O)(=O)O)cc1`, the AC50 in assay [3] was 10.7 µM (active); in assay [2] it was 21.1 µM (active).
As for `COc1ccc2sc(C(=O)Nc3nnn[nH]3)c(OC(C)C)c2c1`, the figures for the AC50 in assay [1] and in assay [2] were 12.9 µM (active) and 2.01 µM (active), respectively.
In the case of `O=c1n(CC2CO2)c(=O)n(CC2CO2)c(=O)n1CC1CO1` (stereo not given), the half-maximal activity concentration (AC50) in assay [1] was 1.02 µM (active); in assay [2], 1.06 µM (active).
For `CC[C@H]1CC[C@H](NCc2cc3c(cc2OC)[C@H]2C[C@H]2C(=O)N3C)[C@H](c2ccccc2)N1`, the concentration at half-maximal activity (AC50) was 18.2 µM (active) in assay [1] and 9.43 µM (active) in assay [2].
As for `CCCN(C1CCN(C(=O)C2CCNCC2)CC1)[C@@H]1CCc2ccc(OC)cc2C1`, the AC50 in assay [1] is 50 µM (active); in assay [5], 63.9 µM (active). In addition, the compound was classed as inactive in assay [3].
As for `Cc1ccc(C)c(O)c1`, the compound was classed as inactive in assay [1].
As to `On1ccccc1=S`, the values for the AC50 in assay [1], in assay [4] and in assay [2] were 50 µM (active), 88.8 µM (active) and 8.35 µM (active), respectively.
As to `CC(C)CCCCCCOC(=O)c1ccc(C(=O)OCCCCCCC(C)C)c(C(=O)OCCCCCCC(C)C)c1`, the compound was classed as inactive in assay [1].
As for `CCOCCOCCOCCO`, the compound was called inactive in assay [1].
For `COC(=O)c1c(Cl)c(Cl)c(C(=O)OC)c(Cl)c1Cl`, the half-maximal activity concentration (AC50) in assay [1] was 50 µM (active). Also, in assay [4], the call was inactive.
As for `O=C1CCC(N2C(=O)c3ccccc3C2=O)C(=O)N1` (stereo not given), the compound was called inactive in assay [1].
As to `O=C(OC[C@H]1O[C@@H](OC(=O)c2cc(O)c(O)c(OC(=O)c3cc(O)c(O)c(O)c3)c2)[C@H](OC(=O)c2cc(O)c(O)c(OC(=O)c3cc(O)c(O)c(O)c3)c2)[C@@H](OC(=O)c2cc(O)c(O)c(OC(=O)c3cc(O)c(O)c(O)c3)c2)[C@@H]1OC(=O)c1cc(O)c(O)c(OC(=O)c2cc(O)c(O)c(O)c2)c1)c1cc(O)c(O)c(OC(=O)c2cc(O)c(O)c(O)c2)c1`, in assay [4], the compound was classed as inactive.
With `COC(=O)CC(=O)OC`, in assay [1], the outcome was inactive.
As for `C=CC(=C)CCC=C(C)C`, the compound was classed as inactive in assay [1].
As to `CCCCCCCCCCCCCCCO`, the AC50 in assay [1] was 89.4 µM (active).
Turning to `CCCCC(CC)COC(=O)c1ccc(C(=O)OCC(CC)CCCC)cc1` (stereo not given), the compound was classed as inactive in assay [1], in assay [3] and in assay [5].

As usually defined, the AC50 is the concentration giving half of the maximal activity seen.
